Results on 14 compounds are retold here after PubChem BioAssay (NCI).

Each structure is given as a SMILES string. Compounds without any hit were thinned out: in the full panel of roughly 83,000, 20% have a hit.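 Growth was measured after 48 h exposure to one concentration of compound in 96-well plates. Values under 10 count as active.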 A number with no mark means an inactive call. Active and inactive are the calls of the source.

Assay in all cases: NCI-60 one-dose screen, 48 h (100 = growth as untreated, 0 = no growth, -100 = all killed)
Holding throughout (conditions): 10 µM

Assay [1] has as its system DU-145 prostate.
Assay [2] relates to K-562 leukemia.
The test system of assay [3] is MALME-3M melanoma.
The subject of assay [4] is MDA-MB-231 breast.
Assay [5] deals with RXF 393 renal.
Assay [6] relates to SF-268 CNS.
Assay [7] has as its system SF-295 CNS.
For assay [8], the system named is SF-539 CNS.
Assay [9] concerns UACC-257 melanoma.
The subject of assay [10] is M14 melanoma.

For `CC1CCC2C(C)(C)C3CC12CC1OC13C` (stereo not given), the growth in assay [1] was 117%; in [2], 123%; in assay [3], 107%; in [4], 110%; in [5], 98.9%; in assay [6], 110%. Also, the growth in assay [7] is 104%; in assay [8], 98.9%; in assay [9], 113%; in [10], 109%.

Take `CC1CCCCN1C(=S)Nc1ccc(S(=O)(=O)N2CCCCC2)cc1` (stereo not given): the growth was 106% in assay [1]; 84.6% in assay [2]; 130% in assay [3]; 119% in assay [4]; 109% in assay [5]; 97.2% in [6]. Besides, the growth in [7] was 79.2%; in [8], 96.9%; in assay [9], 105%; in assay [10], 89.2%.

As for `CCCCOC(=O)c1ccc(C(C)C)cc1`, the growth in [1] was 106%; in [2], 106%; in assay [3] it was 87%; in assay [4] it was 109%; in assay [5] it was 112%; in [6], 100%. Further, the growth in assay [7] was 101%; in [8], 96.6%; in assay [9] it was 77.3%; in [10] it was 96.5%.

On to `CC1=CC(C)(C)NC(=S)N1c1ccc(S(=O)(=O)O)c2cccc(S(=O)(=O)O)c12`, for which the growth was 111% in assay [1]; 116% in [2]; 115% in [3]; 98.3% in assay [4]; 107% in assay [5]; 104% in assay [6]. The growth in assay [7] was 113%; in [8], 105%; in [9], 112%; in [10], 107%.

With `CCOC(=O)Nc1cc2c(c(N)n1)N=C(c1ccccc1)CO2`, the growth was 10.6% in assay [1]; 10.1% in assay [2]; 64.8% in assay [3]; 13.6% in [4]; 27.3% in [5]; 38.4% in [6]. Moreover, the growth in [7] was 17%; in assay [8], 1.93% (active); in assay [9], 86.4%; in assay [10], 15.4%.

For `Cc1cccc(C(=O)N(C(C)C)C(C)C)c1`, the growth in assay [1] was 103%; in assay [2], 104%; in [3], 95.5%; in assay [4], 109%; in assay [5], 107%; in [6], 99%. Further, the growth in assay [7] was 90.4%; in assay [8], 96.3%; in assay [9] it was 87.3%; in assay [10] it was 96.1%.

As for `COc1cc2c3c(n(C)c(=O)c2cc1OC)-c1cc2c(cc1C3=O)OCO2`, the growth was 56.5% in assay [1]; 40.8% in assay [2]; 81.6% in assay [3]; 97.1% in assay [4]; 75.7% in assay [5]; 59.3% in [6]. The growth was 29.4% in assay [7], 63.7% in [8], 78.2% in assay [9] and 63% in [10].

Turning to `COc1cc2cc(OC(C)=O)c3cc4c(cc3c2c(OC)c1OC)OCO4`, the growth was 98.8% in assay [1]; 107% in assay [2]; 98.4% in assay [3]; 108% in [4]; 94.6% in assay [5]; 97.9% in [6]. The growth in assay [7] is 93%; in assay [8], 103%; in [9], 105%; in assay [10], 96.5%.

Turning to `COc1cc(C(=O)NC(=S)Nc2ccc3ccccc3c2)cc(OC)c1OC`, the growth is 102% in assay [1]; 88% in assay [2]; 90.1% in [3]; 100% in assay [4]; 94.5% in [5]; 103% in assay [6]. Further, the growth in assay [7] is 44.7%; in [8] it was 93.1%; in [9], 90.7%; in [10], 115%.

As to `COc1nc(N)nc2c1ncn2C1OC(CO)CC1O` (stereo not given), the growth is 110% in assay [1]; 101% in assay [2]; 100% in assay [3]; 112% in [4]; 112% in assay [5]; 108% in assay [6]. Also, the growth in [7] was 113%; in assay [8], 45.6%; in assay [9], 111%; in [10] it was 104%.

Take `O=C(O)CCC(=O)OC(C1CO1)C(OC(=O)CCC(=O)O)C1CO1` (stereo not given): the growth is 105% in [1]; 103% in assay [2]; 86.9% in assay [3]; 130% in assay [4]; 99.9% in assay [5]; 105% in [6]. Further, the growth in assay [7] is 92.3%; in [8], 95.2%; in [9] it was 85%; in [10], 98.9%.

For `C/C(=N/NC(N)=O)c1ccco1`, the growth in assay [1] is 110%; in assay [2], 88.3%; in assay [3], 93.4%; in [4], 118%; in [5], 108%; in assay [6] it was 104%. Also, the growth in assay [7] is 104%; in assay [8] it was 101%; in [9] it was 83%; in [10] it was 91.8%.

On to `C#Cc1cccc(NC(=O)c2ccc(Cl)cc2Cl)c1`, for which the growth in assay [1] is 112%; in [2], 85.5%; in assay [3] it was 108%; in [4] it was 118%; in assay [5] it was 105%; in assay [6] it was 98.9%. Moreover, the growth in [7] is 107%; in [8] it was 95.7%; in assay [9], 108%; in assay [10] it was 98%.

`CC1CCCC(CC(N)=O)CC1` (stereo not given): the growth in assay [1] is 117%; in assay [2], 94.3%; in [3], 107%; in [4], 103%; in [5], 117%; in assay [6], 104%. Moreover, the growth in [7] is 89.4%; in [8] it was 98.4%; in [9], 104%; in assay [10], 108%.
